In PubChem BioAssay (NCI):
About 79,000 compounds went through this panel and 15% of them were active in at least one assay; those are over-represented in the sample as a whole. Values without a mark were called inactive. Activity calls are given as the source filed them. No stated cut-off is given here; in the data, active means growth inhibition above about 70%; inactive means the rest.

How the values were obtained:
[1] = NCI Yeast Anticancer Drug Screen. Data for the rad50 strain (AID 155);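 further: 0% = growth of vehicle-only cultures of the same strain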; settings: S. cerevisiae rad50 strain growth inhibition; at 50.0 µM; stronger effect = higher value
In short: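 Genetically altered yeast (DNA repair pathway); compound treatment; growth inhibition vs vehicle ctrl.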

[2] = NCI Yeast Anticancer Drug Screen. Data for the mec2-1 strain (AID 157); settings: S. cerevisiae mec2-1 strain, at 50.0 µM, stronger effect = higher value
In short: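 Compounds were applied to mec2-1 yeast cells. Their growth was then compared with that of vehicle-treated cultures to give growth inhibition.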

[3] = NCI Yeast Anticancer Drug Screen. Data for the sgs1 mgt1 strain (AID 161);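 further: 0% = growth of cultures given vehicle only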; settings: S. cerevisiae sgs1 mgt1 strain, at 50.0 µM, stronger effect = higher value
In short: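 Compounds are added to genetically altered yeast, and growth is compared with cultures given vehicle alone to give percent inhibition.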

[4] = NCI Yeast Anticancer Drug Screen. Data for the cln2 rad14 strain (AID 165);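 further: 0% = growth equal to vehicle treated cultures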; settings: S. cerevisiae cln2 rad14 strain, at 50.0 µM, stronger effect = higher value
In short: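 Strain: cln2 rad14 yeast, altered in cell cycle control and DNA damage repair. Read-out: growth inhibition vs vehicle.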

[5] = NCI Yeast Anticancer Drug Screen. Data for the bub3 strain (AID 167); settings: S. cerevisiae bub3 mutant strain, at 50.0 µM, stronger effect = higher value
In short: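 Yeast carrying a defined mutation is treated with each compound, and growth is compared with that of vehicle-exposed cells to give inhibition.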

[6] = NCI Yeast Anticancer Drug Screen. Data for the mlh1 rad18 strain (AID 175); settings: S. cerevisiae mlh1 rad18 strain growth inhibition; at 50.0 µM; stronger effect = higher value
In short: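 A repair-deficient yeast strain is exposed to test compound, and growth is scored relative to vehicle-treated controls.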

Structure (SMILES)	growth inhibition [1]	growth inhibition [2]	growth inhibition [3]	growth inhibition [4]	growth inhibition [5]	growth inhibition [6]
NC(=O)/N=C/c1c(O)c2ccccc2oc1=O	9.6%	-0.8%	-11.6%	-3.35%	-42%	-3.1%
CSC1(C)C(=O)Nc2ccccc21 (configuration not stated)	-4.15%	-9.65%	-0.35%	-20.8%	-36.3%	3.6%
NCCCCCC(N)=O	45%	32.5%	38.8%	21.2%	33.5%	33.1%
CCCN(CCCC(NC(C)=O)C(=O)NCc1ccccc1)C(=O)N(C)N=O (configuration not stated)	-21.1%	-24.8%	-4.25%	19.9%	-14.8%	-11.9%
NC(=O)NNC(=O)Cc1ccccc1	1.35%	-0.25%	-1.95%	0.55%	-0.95%	-3.45%
Cc1cccc(-c2c3ccccc3cc3c2ccc2ccccc23)c1	11.9%	-5.35%	-3.55%	-13.8%	8.7%	-2.65%
CNc1ncnc2c(C3OC(CO)C(O)C3O)[nH]nc12 (configuration not stated)	16%	10.8%	6.6%	20.8%	-0.8%	13.4%
O=C(CC(=O)c1ccccc1)Nc1cccnc1	-21.2%	8.9%	-0.3%	-21.2%	-1.8%	-6.95%
CN(C)c1ccc(/C=c2/sc3nc(=O)c(-c4ccccc4NC(=O)C(F)(F)F)nn3c2=O)cc1	3.95%	2.65%	-5.95%	-12.1%	-20.4%	-5.15%
Clc1ccccc1/C=C1\c2ccc(Br)cc2-c2cccc[n+]21	92.1% (active)	95.8% (active)	95.5% (active)	91.4% (active)	93% (active)	95.7% (active)
O=[N+]([O-])c1ccc(N=N/C(=N\Nc2ccccc2)c2nc3ccccc3[nH]2)c([N+](=O)[O-])c1	7.45%	-5.2%	-7.35%	19.6%	-4.35%	15.2%
O=C1C=CC(=O)N1CCCCN1C(=O)C=CC1=O	18.8%	3.75%	-17.9%	-20.1%	-14.4%	-11.9%
Nc1ccc(S(=O)(=O)O)cc1[N+](=O)[O-]	4.4%	3.8%	-3.75%	1%	5.8%	12.6%
Cc1ccccc1/C=N/Nc1ccc([N+](=O)[O-])cc1[N+](=O)[O-]	-2.45%	13.4%	-1.75%	-35.1%	-25.1%	-11.8%
O=C1OC(=Nc2ccccc2Cl)c2ccccc21	-21.6%	-21.5%	-5.05%	-9.1%	14.5%	18.3%
CN(C)CCCNC(=O)c1cc(NC(=O)c2cc(NC(=O)c3cc(NC(=O)CCCn4ccc(CO)c4CO)cn3C)cn2C)cn1C	6.6%	-8.6%	-5.35%	31.6%	4.8%	8.35%
C=C1C(=O)OC2C1C(=O)C/C(C)=C/CCC1(C)OC21 (configuration not stated)	35.6%	52%	63.2%	34%	66%	9.95%
COc1cc(NS(C)(=O)=O)ccc1Nc1c2ccccc2nc2c1[nH]c1ccc(NC3OC(CO)C(O)C(O)C3O)cc12 (configuration not stated)	53.8%	-4.9%	3.35%	0.2%	-26.3%	-27.6%
COc1ccc(C2N(c3ccccc3)OC(=O)N2c2ccccc2)cc1 (configuration not stated)	43.8%	7.2%	16.1%	9.1%	14.4%	20.8%
COC(=O)c1cnccn1	-3.3%	-1.35%	-3.85%	-27.4%	0.75%	-6.3%
COc1ccc(/C=C/C(=O)c2ccc3c(c2)OCO3)cc1OC	-15.6%	-14.8%	-45.1%	-6.65%	-33.7%	-23.5%

Structure (SMILES)	growth inhibition [1]	growth inhibition [2]	growth inhibition [3]	growth inhibition [4]	growth inhibition [5]	growth inhibition [6]
CCOc1ccc(NC(=O)CC2SC(=Nc3ccc(C)cc3C)NC2=O)cc1 (configuration not stated)	12.6%	24.5%	33.3%	44.3%	39.4%	28.8%
O=C(O)C1CCN(C(=O)Cc2ccccc2)CC1	-12.5%	-1.95%	-2.15%	-5.6%	0.05%	-14.7%
COC(=O)/C(C#N)=C(\C)CC(C)C	13.2%	-17.4%	-20.1%	-3.65%	-24.4%	-9%
COC(=O)C1=C(C(=O)OC)C2C=CC1C1C(Cl)=C(Cl)C21 (configuration not stated)	-12%	-0.95%	-10.7%	21.2%	33.6%	-34%
CC(=O)Nc1cccc2c(OC(C)=O)cccc12	15.1%	-20.9%	-19.7%	-50%	7.6%	-4.1%
COc1cc(NC(N)=O)ccc1Nc1c2ccc(N)cc2nc2cc(N)ccc12	69.8%	22.6%	9.05%	43%	-14.9%	27.6%
O=c1cc(-c2ccccc2)oc2c1ccc1c(O)cccc12	11.1%	-2.5%	-6.9%	21.5%	31.9%	8.95%
O=C(O)c1cccc(C(=O)O)c1C(=O)O.[NH-]C1CCCCC1[NH-].[Pt+2]	-17.8%	0.1%	-15.5%	22.1%	7.8%	-34.3%
COc1ccc(/C=C2\N=C(c3cccc(Cl)c3)OC2=O)cc1OC	14.6%	4.25%	18.2%	12.2%	6.3%	-7.85%
Cc1cc(=O)oc2c1c(C)nn2-c1cccc(Cl)c1	-14.5%	-13.2%	4.05%	-60.9%	-5.1%	-1.85%
N#Cc1ccc(Nc2cnc3ccc(N)cc3n2)cc1	-41.2%	-37.6%	-43.8%	-25.4%	-25.4%	-54.1%
Cc1ccc(N2C(=O)/C(=C/c3ccc(N(CCC#N)CCC#N)cc3)CC2(O)c2ccccc2)cc1 (configuration not stated)	-12.1%	-12.6%	-38.3%	-23.8%	-13.1%	-5.55%
O=C(OCc1ccccc1)c1ccccc1O	39.1%	16.1%	46.1%	-16.1%	22.8%	57.5%
Cc1ccc(/C([O-])=C(/C(=S)Nc2ccccc2)[n+]2ccccc2)cc1	-5.3%	22%	7.55%	-22.1%	18.1%	13.1%
CC(=O)/C=C/CCC(=O)/C=C/C(=O)OC(CCC(=O)/C=C/C(=O)O)CC(C)=O (configuration not stated)	-5.25%	-30.4%	-18.4%	19.1%	-24.1%	-5.95%
COc1cccc(C2SCC(=O)N2c2nncs2)c1OC (configuration not stated)	-34.8%	6%	9.95%	8.3%	2.6%	-9%
CN(/N=C\c1ccc2ccccc2c1)C1=NCCN1	5.65%	0.25%	-14.8%	-63%	4.1%	-12.1%
COC(=O)/C=C1\C(=O)c2ccccc2-c2ccccc21	35.8%	35.4%	13.9%	20.3%	25.4%	51.6%
O=S(O)OS(=O)O	-5.95%	-19.4%	-15.6%	-0.4%	18.9%	-13.3%
CCC/C=C/C=C/C1CC(O)C(O)C(=O)C1CO (configuration not stated)	5.25%	-29.6%	17.1%	7.9%	1.9%	-0.7%
COc1ccccc1N1C(=O)C2C3c4ccccc4C(OC(C)=O)(c4ccccc43)C2C1=O (configuration not stated)	-19.8%	-13.6%	4.25%	3.4%	-14.8%	12.9%
